Tb PYK inh – T. brucei pyruvate kinase inhibition; TbPYK enzyme, Kinase-Glo Plus ATP luminescence, 45 min; Potency, µM (doses to about 76.8 µM), for the others: at the top dose activity, negative = inhibition, actives largely listed as inhibitors; hit rate 0.12% among 410,000; further: potency means the concentration at half of the fitted maximal effect; on the % scale 0 is the no-effect control and ±100 the full control effect; nearly all actives have a fitted effect of over 50% in size
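Activity of T. brucei pyruvate kinase was followed by Kinase-Glo Plus luminescence after the enzyme reacted 45 min at room temperature with 130 uM ADP (final) and substrate. Test compounds were added before ADP at multiple concentrations.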
Shiga toxin inh – Shiga toxin inhibition; inhibition, % at 38.7 µM; hit rate 9.2% among 290,000; Vero cells, Shiga toxin protein synthesis inhibition reporter; in the data active means inhibition mostly above about 28%, no sharp cut-off; inactive means mostly below about 43%; further: 0% is about no effect
RE007 growth inh – less growth of the S. pombe RE007 Vpr strain; Potency, µM (series often up to 92.2 µM), without a hit: at the top dose activity change, negative = less growth, most hits filed as inhibitors; S. pombe RE007 Vpr strain, BacTiter-Glo ATP luminescence, 24 h; AID 651644; hit rate 0.21% among 360,000; active means well fitted falling curve with a large enough effect; inconclusive means small, poorly fitted or top-dose-only effect; inactive means no such curve, though single readings can be large or run the other way; further: potency means the concentration at half of the fitted maximal effect; on the % scale 0 is the no-effect control and ±100 the full control effect; nearly all actives have a fitted effect of over 50% in size
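Fission yeast RE007 carrying one integrated HIV-1 vpr copy, seeded at OD 0.01 in PMG+AL medium with 23 nL pinned compound. Grown 24 h at 30 degrees; viability read by BacTiter-Glo luminescence after 5 min.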
LmPK inh – blocks Leishmania mexicana pyruvate kinase activity | Q27686 | purified LmPK, Kinase-Glo ATP luminescence, 1 h | Potency, µM (top dose mostly 57.5 µM), for inactives: top-dose activity change, negative = inhibition, usual class: inhibitors | hit rate 0.37% among 290,000 | AID 1721; further: potency means the concentration at half of the fitted maximal effect; on the % scale 0 is the no-effect control and ±100 the full control effect
Target sequence (Q27686 whole entry, looked up): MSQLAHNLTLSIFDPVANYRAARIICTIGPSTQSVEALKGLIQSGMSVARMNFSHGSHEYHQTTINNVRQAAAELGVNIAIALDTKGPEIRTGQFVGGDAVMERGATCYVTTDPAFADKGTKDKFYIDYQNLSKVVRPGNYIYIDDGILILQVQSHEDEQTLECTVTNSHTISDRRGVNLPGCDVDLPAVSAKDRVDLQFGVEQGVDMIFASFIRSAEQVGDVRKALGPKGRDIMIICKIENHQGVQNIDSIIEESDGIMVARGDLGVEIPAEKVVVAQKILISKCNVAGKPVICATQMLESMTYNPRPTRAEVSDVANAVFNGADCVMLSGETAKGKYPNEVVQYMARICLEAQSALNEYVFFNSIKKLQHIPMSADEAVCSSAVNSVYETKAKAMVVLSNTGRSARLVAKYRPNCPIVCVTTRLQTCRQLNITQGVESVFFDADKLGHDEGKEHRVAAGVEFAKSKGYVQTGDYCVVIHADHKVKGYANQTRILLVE
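In 50 mM imidazole pH 7.2 with 7 mM MgCl2, LmPK (0.1 nM) turned over PEP (0.5 mM) and ADP (0.1 mM) for 1 h at room temperature. Luciferase read-out of ATP.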
Cycloheximide cs – affects cycloheximide protein synthesis inhibition readout, counter-screen. cell reporter, cycloheximide protein synthesis inhibition counterscreen. max response, %. hit rate 12% among 300,000; in the data active means max response mostly above about 13%, no sharp cut-off; inactive means mostly below about 14%; further: read at 38.3 µM for the half of the compounds with a filed dose; 0% is about no effect
FBPA Giardia inh – blocks Giardia fructose-bisphosphate aldolase activity | A8B2U2 | Potency, µM (top dose mostly 59.6 µM), for inactives: at the top dose activity, negative = inhibition, usual class: inhibitors | AID 2451 | purified Giardia FBPA | hit rate 0.71% among 290,000; further: potency means the concentration at half of the fitted maximal effect; on the % scale 0 is the no-effect control and ±100 the full control effect; nearly all actives have a fitted effect of over 55% in size
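40 nM FBPA preincubated 10 min at RT with compound (up to 57.5 uM final), then substrate plus GAPDH/TPI/NAD/arsenate coupling and diaphorase/resazurin added. Fluorescence read after 20 min at RT, 525/598 nm.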
Numbers without * were called inactive; ? = inconclusive; nt = no result shown. The sample as a whole holds a higher share of hits than the screen did. Unless noted, the call rests on the fitted dose curve; in most records, active means well fitted curve in the direction sought with a large enough effect; inconclusive means small, poorly fitted or top-dose-only effect, or another doubt; inactive means no such curve, though single readings can be large; an effect the other way counts as inactive or inconclusive.

SMILES	Tb PYK inh	Shiga toxin inh	RE007 growth inh	LmPK inh	Cycloheximide cs	FBPA Giardia inh
Brc1ccc(N/N=C(/N=Nc2nn[nH]n2)c2ccccc2)cc1	-18%	53	-1%	?	19*	?
CC(C)Oc1ccc(C2CC(=O)N(c3ccccc3)C2=O)cc1 (centres undefined)	-11%	44	6%	4%	20*	-3%
COc1cc(Cl)ccc1OCc1cc(C(=O)NC2CCc3ccccc32)no1 (centres undefined)	-7%	14	-9%	7%	3	nt
Cc1nc2sc(C(=O)N(C)Cc3ccccc3)c(NC(=O)c3ccccc3)c2c(C)c1Cl	4%	nt	nt	nt	nt	nt
CCOC(=O)c1ccc([N+](=O)[O-])c(CS(=O)(=O)c2ccc(Cl)cc2)c1	1%	-9	4%	0%	-4	9%
COc1cc(/C=N/NC(=O)c2ccc(COc3cc(C)ccc3C(C)C)cc2)cc(OC)c1O	-7%	20*	32%	0%	34*	-1%
CCC(=O)NCCc1nc2cc(NC(=O)c3ccc(F)cc3)ccc2n1C	3%	89*	5%	-1%	43*	-16%
COc1cc2c(cc1NC(=O)COC(=O)CNS(=O)(=O)c1ccc(C)cc1)oc1ccccc12	7%	83	-1%	-2%	24*	-7%
Cc1cc(N2CCCCC2)nc2ccc(NC(=O)/C=C/c3ccccc3OC(C)C)cc12	-7%	nt	nt	nt	nt	nt
COc1ccc(CCNc2nc(C)c(C(C)=O)s2)cc1OC	-16%	-2	-5%	-5%	7	-16%
CCc1ccc(CN(Cc2ccco2)c2cnc(S(C)(=O)=O)nc2C(=O)Nc2c(C)cccc2C)cc1	-2%	nt	nt	nt	nt	nt
CC1=NN(C(N)=S)C(=O)C1N=Nc1ccc(Cl)cc1 (centres undefined)	-2%	77*	-11%	-6%	33*	18%
CCN(CC)CCCNC(=O)C1CCN(C(=O)c2oc3cc4sc(N(C)C)nc4cc3c2C)CC1	-11%	24	-2%	-1%	19*	-17%
C(=C\c1ccco1)/c1ccc2ccccc2n1	?	52*	?	?	38*	-20%
Cc1ccc(S(=O)(=O)N(C)CCCC(=O)N2CCN(c3ccccn3)CC2)cc1	2%	16	-6%	-1%	-2	2%
CC1CCCN(C(=O)Cn2nnc(-c3ccc(F)cc3)n2)C1 (centres undefined)	4%	-5	-10%	2%	13	1%
O=C(CSc1ncccc1-c1nc2ccccc2[nH]1)NCc1ccco1	-25%	56*	-7%	5%	40*	-26%
O=C(Cc1ccccc1)N/N=C/c1cccs1	-5%	14	-7%	-1%	-4	-5%
Cc1ccc(C(=O)c2coc3ccc(O)c(CN4CCN(C)CC4)c23)cc1	-3%	73*	-13%	-4%	15*	1%
O=C(O)Cc1ccc(N=Nc2c(O)c(C(=O)O)cc3ccccc23)cc1	-1%	133*	6%	-5%	56*	-17%
Cc1cc(C)c(C(=O)c2ccccc2C(=O)O)c(C)c1	10%	nt	23%	nt	nt	nt
CCCOC(=O)c1ccc(NC(=O)c2c(Cl)ccc(Cl)c2OC)cc1	6%	-3	-11%	0%	-2	-5%
Cc1cc(C)n(CCN(C)C(=O)CCc2nnc(-c3ccc4c(c3)OCO4)o2)n1	2%	48	-8%	2%	9.7*	-1%
CCOc1ccc2nc(NC(=O)Cn3cnc4c3c(=O)n(C)c(=O)n4C)sc2c1	1%	22	9%	1%	14	15%
CC(C)(C)c1ccc(-c2noc(CCC(=O)Nc3cccc(Cl)c3)n2)cc1	0%	nt	nt	nt	nt	nt
SMILES	Tb PYK inh	Shiga toxin inh	RE007 growth inh	LmPK inh	Cycloheximide cs	FBPA Giardia inh
Cc1ccc(NC(=S)NNC(=S)Nc2ccc(C)cc2)cc1	-3%	nt	-16%	nt	nt	nt
O=C(N/N=C/c1cccs1)c1cccc(NC(=O)c2ccccc2Cl)c1	-3%	28	9%	3%	18*	1%
CCC(=O)Nc1ccc(NC(=O)/C=C/c2ccc(Cl)cc2)cc1	-9%	-10	6%	-2%	0	6%
Cc1ccc(OCCSc2nc3ccccc3n2CC(=O)N2CCOCC2)cc1	3%	nt	nt	nt	nt	nt
COc1ccccc1NC(=O)N(Cc1ccccc1)c1ccccn1	-9%	32*	5%	9%	10	-6%
Cc1csc2nc(COC(=O)c3ccccc3NC(=O)c3ccc(C(C)(C)C)cc3)cc(=O)n12	4%	nt	nt	nt	nt	nt
O=C(c1cc(Cl)ccc1Cl)N1CCc2ccccc21	-10%	-3	-11%	-1%	-3	1%
COc1ccc2c(c1)O/C(=C\c1ccco1)C2=O	-11%	38	-5%	-8%	30*	?
O=[N+]([O-])c1ccc(N/N=C\c2cccn2-c2ccccc2)nc1	4%	13	-21%	-4%	17*	-10%

Screens (PubChem BioAssay)
